In PubChem BioAssay AID1851 (National Center for Advancing Translational Sciences (NCATS), 2009):
Values joined by “and” are separate entries in the source; they are usually repeats but may differ in a detail not shown here. Equal entries are not always repeated. The campaign covered roughly 16,000 compounds. About 5,800 (36%) were called active. Another 23% or so got no clear call; they are omitted. The call rests on the fitted dose curve; in most records, active means well fitted curve in the direction sought with a large enough effect; inconclusive means small, poorly fitted or top-dose-only effect, or effect the other way; inactive means no such curve, though single readings can be large or run the other way. Some of the results follow. Some structures have more than one record in an assay (separate samples or runs), and their calls can disagree.

These compounds were tested against Cytochrome P450 2C19 (Homo sapiens) (UniProt P33261) (assay: Cytochrome panel assay with activity outcomes). Details: recombinant CYP, pro-luciferin dealkylation, luminescence, p450-cyp2c19; series mostly up to 57.1 µM; activity, negative = inhibition: at the top concentration.
Chain of Cytochrome P450 2C19 (Homo sapiens) (P33261 whole entry, looked up): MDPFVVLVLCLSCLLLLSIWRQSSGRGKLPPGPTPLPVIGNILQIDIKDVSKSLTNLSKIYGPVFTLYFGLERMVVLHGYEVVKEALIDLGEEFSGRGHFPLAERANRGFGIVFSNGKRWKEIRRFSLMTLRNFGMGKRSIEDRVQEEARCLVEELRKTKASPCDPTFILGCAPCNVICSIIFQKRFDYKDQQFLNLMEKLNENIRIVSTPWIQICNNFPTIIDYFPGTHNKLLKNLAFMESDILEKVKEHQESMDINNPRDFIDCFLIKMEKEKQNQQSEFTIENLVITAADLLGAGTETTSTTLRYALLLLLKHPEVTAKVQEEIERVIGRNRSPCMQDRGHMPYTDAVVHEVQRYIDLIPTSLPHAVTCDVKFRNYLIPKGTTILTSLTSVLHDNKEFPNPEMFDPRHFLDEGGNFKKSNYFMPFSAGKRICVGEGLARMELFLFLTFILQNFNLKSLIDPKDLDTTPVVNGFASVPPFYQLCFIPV
On the % scale 0 is the no-effect control and ±100 the full control effect.

Row | Structure (SMILES) | activity, negative = inhibition | AC50
1 | Cc1cccc(C(=O)Nc2nnc(-c3ccc(C(C)(C)C)cc3)s2)c1 | -9.79% (inactive) | 
2 | CCOC(=O)c1cc(-c2ccccc2)sc1NC(=O)c1ccc(OC)cc1 |  | 7.94 µM (active)
3 | COc1ccc(-c2nnn(CC(=O)NCCc3c[nH]c4ccccc34)n2)cc1OC |  | 8.91 µM (active)
4 | COC(=O)c1c(C)oc2ccc(N(C(=O)c3ccncc3)S(=O)(=O)c3ccccc3)cc12 |  | 0.631 µM (active)
5 | Cc1ccc(-n2c(-c3cc(C)n(C)n3)n[nH]c2=S)cc1 | 17.3% (inactive) | 
6 | O=c1ccnc(SCc2ccc(Cl)cc2)[nH]1 | -32.7% [at 11.4 µM] (inactive) | 
7 | Cn1cc(C(=O)c2cccc(Cl)c2Cl)cc1C(=O)O | -3.12% (inactive) | 
8 | Cc1cc(=O)c2ccccc2[nH]1 | -24.5% (inactive) | 
9 | CCn1cc(C(=O)O)c(=O)c2cc(F)c(N3CCNCC3)nc21 | -12% [at 25.6 µM] (inactive) | 
10 | CC(=O)N1CCN(c2nc(C)nc3sc4c(c23)CCC(C)C4)CC1 (centres undefined) |  | 4.47 µM (active)
11 | COC(=O)Cc1cc(=O)n2[nH]c(C)c(-c3ccccc3)c2n1 |  | inactive
12 | Cc1ccc(COc2coc(CO)cc2=O)cc1 |  | 14.1 µM (active)
13 | Cc1cccc(N2CCN(CC(=O)Nc3ccc(-n4cnnn4)cc3)CC2)c1C | -15% (inactive) | 
14 | Cc1ccc(-c2nn(C)c(=O)c3ccccc23)cc1CNC(=O)Cn1nc(-c2ccccc2)c2ccccc2c1=O |  | 7.94 µM (active)
15 | Cc1ccc(CN2CC34C=CC(O3)C(C(=O)NCc3ccco3)C4C2=O)cc1 (centres undefined) |  | 14.1 µM (active)
16 | COc1ccc(OC)c(S(=O)(=O)N2CCC(C(=O)NCCc3ccccc3)CC2)c1 | -28.3% (inactive) | 
17 | COC(=O)c1c(C)[nH]c(C)c1C(=O)c1ccccc1Cc1ccccc1 | -8.63% (inactive) | 
18 | Cc1ccccc1NC(=O)C(C)c1cccc(C(=O)c2ccccc2)c1 (centres undefined) |  | 1.26 µM (active)
19 | COc1cccc([C@@H]2Oc3ccc(OC)cc3/C(=N/O[C@@H](C)c3cn([C@H]4COC[C@H]4O)nn3)[C@@H]2O)c1 | -35.4% [at 11.4 µM] (inactive) | 
20 | O=C(CSCc1c(F)cccc1Cl)NCC1CCCO1 (centres undefined) |  | 11.2 µM (active)
21 | Cc1nn(-c2ccccc2)c2c1C(c1ccc(O)c(O)c1)N1C(=N2)C(Nc2ccccc2)=Nc2ccccc21 (centres undefined) |  | 3.16 µM (active)
22 | Cc1ccc(NC(=O)CCC(=O)c2ccc(F)cc2)cc1Cl |  | 3.98 µM (active)
23 | S=C1N[C@H](c2ccccc2)N[C@H](c2ccccc2)S1 |  | 3.98 µM (active)
24 | O=C(O)c1cccnc1 | 6.1% [at 25.6 µM] (inactive) | 

Row | Structure (SMILES) | activity, negative = inhibition | AC50
25 | O=C(O)c1ccc(C(=O)c2ccccc2C(=O)O)cc1C(=O)O | -5.18% [at 11.4 µM] (inactive) | 
26 | Cc1ccccc1C(=O)Nc1cccc(NC(=S)NC(=O)c2cccs2)c1 |  | 3.55 µM (active)
27 | Cc1cccc(-n2ncc3c(Nc4c(C)n(C)n(-c5ccccc5)c4=O)ncnc32)c1 | 39.7% (inactive) | 
28 | CC(=O)NCCC(=O)Nc1sc2c(c1-c1nc3ccccc3[nH]1)CCCC2 |  | 14.1 µM (active)
29 | COC(=O)c1ccc(C(NC(=O)c2ccccc2)[C@]2(C)C[C@H]2C2CCCCC2)cc1 (some centres undefined) |  | 2.51 µM (active)
30 | CC(=O)OCc1c(C(F)(F)F)nn(C)c1Sc1ccccc1 |  | 0.891 µM (active)
31 | CCNc1ncc2nc(-c3ccc(Cl)cc3)c(=O)n(-c3ccccc3)c2n1 | 1.02% (inactive) | 
32 | CC1CCCCN1c1nc(-c2ccncc2)nc2ccccc12 (centres undefined) |  | 0.355 µM (active)
33 | CCc1ccccc1NC(=O)C1C(c2ccccc2)C1(Cl)Cl (centres undefined) |  | 1.78 µM (active)
34 | COc1ccc(NC(=O)Cn2cccc2)c(OC)c1 |  | 2.24 µM (active)
35 | COc1ccc(C(=O)NCCCN2CCOCC2)cc1OC | -12.1% (inactive) | 
36 | O=C(O)/C=C\[C@H](O)c1ccc(Cl)cc1 | 36% (inactive) | 
37 | CC[C@]1(O)C[C@H]2CN(CCc3c([nH]c4ccccc34)[C@](C(=O)OC)(c3cc4c(cc3OC)N(C=O)[C@H]3[C@@](O)(C(=O)OC)[C@H](OC(C)=O)[C@@]5(CC)C=CCN6CC[C@]43[C@H]65)C2)C1 | 0.687% (inactive) | 
38 | COc1ccc(C(=O)N2CCC3(CCN(Cc4ccccc4OC)CC3)CC2)cc1 | 21.2% (inactive) | 
39 | COc1ccccc1CNc1ncnc2ccc(-c3ccc(N(C)C)cc3)cc12 |  | 10 µM (active)
40 | O=C(c1ccccc1)c1ccc2nc(-c3ccc(NC(=O)c4ccccc4Br)cc3)[nH]c2c1 |  | 5.62 µM (active)
41 | O=C(COc1cccc(NC(=O)c2cccc([N+](=O)[O-])c2)c1)c1ccc(Br)cc1 |  | 1.26 µM (active)
42 | O=C(NCC1CCCO1)c1nn2c(c1Cl)NC(c1ccc(F)cc1)CC2C(F)(F)F (centres undefined) | -14.1% (inactive) | 
43 | CCOc1c(OC(C)=O)ccc(/C=C2\N=C(SCC)SC2=O)c1[N+](=O)[O-] |  | 2.82 µM (active)
44 | COc1cc(/C=N/O)cc(Br)c1OCc1ccc(Cl)cc1 |  | 1.58 µM (active)
45 | COc1ccc(-c2cc(C3CCN(c4ccc(C(C)=O)cc4[N+](=O)[O-])CC3)[nH]n2)cc1 |  | 2.24 µM (active)
46 | O=c1cc(CN2CCN(c3ccc(F)cc3)CC2)c2cc3c(cc2o1)CCCC3 | -27.2% (inactive) | 
47 | COc1ccc(CNC(=O)Cc2csc(Nc3nc(=S)[nH]c4ccccc34)n2)cc1 |  | 2.82 µM (active)
48 | Cn1cccc1C(=O)N1CCC2(CC1)CCN(c1cccc(-c3ccccc3)c1)CC2 | -39.8% (inactive) | 

Row | Structure (SMILES) | activity, negative = inhibition | AC50
49 | O=C(CCN1C(=O)S/C(=C\c2ccccc2)C1=O)Nc1ccc(S(=O)(=O)Nc2nccs2)cc1 |  | 5.01 µM (active)
50 | COCC(=O)N1CCC2(CC1)CN(C(=O)Nc1ccccc1)C2 |  | 5.01 µM (active)
51 | Cc1ccc(CS(=O)(=O)CCC(=O)NCCCN2CCCC2=O)cc1 | 54.4% (inactive) | 
52 | COC(=O)[C@@]1(Cc2ccc(F)cc2)[C@H]2c3cc(C(=O)N4CCCC4)n(Cc4ccc(C)o4)c3C[C@H]2CN1C(=O)c1ccccc1 |  | 5.01 µM (active)
53 | c1cncc(CNc2nc(-c3ccc4c(c3)OCO4)nc3ccccc23)c1 |  | 10 µM (active)
54 | ClC(=Nc1cccc2ccccc12)N(c1ccccc1)c1ccccc1 |  | 2.51 µM (active)
55 | COCCn1c(=O)c(-c2cccc(C#N)c2)nc2cnc(N3CCNCC3)nc21 | -35.5% (inactive) | 
56 | Cc1noc(C)c1-c1nccc(NCc2cccnc2)n1 |  | 25.1 µM (active)
57 | O=C1N(c2ccccc2)c2ccccc2C1(Cc1ccncc1)Cc1ccncc1 |  | 0.2 µM (active)
58 | NC(N)=NC(=O)Cc1c(Cl)cccc1Cl |  | inactive and 251 nM (active)
59 | COc1ccccc1CN1CCC2(CC1)CCN(S(=O)(=O)c1ccccc1)CC2 | 18.2% (inactive) | 
60 | CC(=O)NC(NC(C)=O)c1ccc(Br)cc1 | -22.4% (inactive) | 
61 | COc1ccc(CNc2ncnc3ccc(-c4ccc(N(C)C)cc4)cc23)c(OC)c1 |  | 3.98 µM (active)
62 | COc1ccc(OC)c(Nc2nc(-c3cccc([N+](=O)[O-])c3)nc3ccccc23)c1 |  | inactive
63 | O=C(Nc1nc(-c2ccccc2)cs1)c1ccc(Br)o1 |  | 14.1 µM (active)
64 | N#CCCn1c(=O)cnc2cnc(N3CCNCC3)nc21 | 33.4% (inactive) | 
65 | O=C(NCCN1CCCCC1)c1ccc(I)cc1 | -38.6% (inactive) | 
66 | C1COC(NC(C2CC2)C2CC2)=N1 |  | inactive
67 | CCOC(=O)NC(NC(=O)OCC)C(=O)c1ccc(F)cc1 | -29.8% (inactive) | 
68 | COc1ccc(CNc2ncnc3ccc(-c4ccoc4)cc23)c(OC)c1 |  | 7.94 µM (active)
69 | Cc1cc(O)c(C(C)C)cc1C1(c2cc(C(C)C)c(O)cc2C)OC(=O)c2ccccc21 |  | 3.16 µM (active)
70 | Cc1cccc(OCCCC(=O)Nc2ccccc2C(F)(F)F)c1 |  | 7.08 µM (active)
71 | Fc1ccc(Nc2ccnc(-c3ccc4c(c3)OCO4)n2)cc1 |  | 2 µM (active)
72 | O=S(=O)(c1ccccc1)c1cnn2c(C(F)(F)F)cc(-c3ccc(F)cc3)nc12 | -26.6% (inactive) | 

Row | Structure (SMILES) | activity, negative = inhibition | AC50
73 | CCCCc1ccc(NC(=S)NCc2cccs2)cc1 |  | 3.55 µM (active)
74 | CC[N+](CC)(CC(=O)Nc1c(C)cccc1C)Cc1ccccc1 | -31% [at 25.6 µM] (inactive) | 
75 | COc1cc(OC)c2c(c1)C(=O)c1cc(OC)cc(OC)c1C2=O | -6.51% (inactive) | 
76 | COc1ccc(N=C2S/C(=C\c3ccc(C)s3)C(=O)N2CC(C)C)cc1 | -27% (inactive) | 
77 | c1ccc(CSCCc2ccncc2)cc1 |  | 0.1 µM (active)
78 | CCn1nc2cc(C(=O)NCC34CC5CC(CC(C5)C3)C4)ccc2c1OC |  | 22.4 µM (active)
79 | C/C(CCN1CCCc2nc(C)c(C)cc21)=N\O[C@@H](C)CN1CCCCc2nc(C)c(C)cc21 | 9.26% [at 11.4 µM] (inactive) | 
80 | CCCCn1c(NCc2ccccc2NS(=O)(=O)c2ccc(C)cc2)nc2ccccc21 |  | 1.26 µM (active)
81 | CO[C@@H]1COC(=O)[C@H](Cc2ccccc2)NC(=O)C/C=C\[C@@H](C)[C@H](OC)COC(=O)[C@@H](C)NC(=O)C/C=C\[C@H]1C | 10.6% [at 11.4 µM] (inactive) | 
82 | CCc1ccc(OCC(=O)NNC(=O)CSc2ncnc3sc(C)c(C)c23)cc1 |  | 11.2 µM (active)
83 | O=C(CN1C(=O)c2ccccc2C1=O)NC1(C(=O)O)CCCC1 | 20.8% [at 11.4 µM] (inactive) | 
84 | Cc1cccc(NC(=O)C2(c3ccccc3)CC2(Cl)Cl)c1 (centres undefined) |  | 1 µM (active)
85 | CCn1c(SCC(=O)NC2CCCc3ccccc32)nnc1-c1cccs1 (centres undefined) |  | 7.94 µM (active)
86 | Cc1ccccc1S(=O)(=O)c1c(C)cc(-c2ccccc2)[nH]c1=O | -7.26% (inactive) | 
87 | O=C(NCc1ccccc1)C(c1ccc(F)cc1)N(Cc1ccco1)C(=O)c1ccccn1 (centres undefined) |  | 4.47 µM (active)
88 | O=C(O)C1(C(=O)O)CCN(S(=O)(=O)c2ccccc2)CC1 | 16.2% [at 11.4 µM] (inactive) | 
89 | Nc1nonc1-c1nc2ccccc2n1Cc1ccc(F)cc1Cl |  | 0.0794 µM (active)
90 | ON(CCc1ccccn1)Cc1ccccc1 | -32.5% [at 11.4 µM] (inactive) | 
91 | CCOc1ccc(NC(=O)N2CCC(c3ccc(C)cc3)C2)cc1 (centres undefined) | -27.1% (inactive) | 
92 | O=C(CN1CCN(S(=O)(=O)c2ccc(Cl)cc2)CC1)Nc1ccc2c(c1)OCO2 |  | 2.82 µM (active)
93 | CCC(=O)Nc1c2c(nc3c1CCC3)CCCC2 |  | inactive
94 | N#Cc1cc(-c2ccc(Cl)cc2)cnc1Sc1ccccc1 |  | 4.47 µM (active)
